Experimental data from ChEMBL document CHEMBL5724796, “Tm Shift (DSF) assay results for EUbOPEN Chemogenomics Library” (2024).
Residues, ends and D or L forms follow the SMILES beside them. *: point of attachment. Cbz = O=C(OCc1ccccc1)*; Boc = CC(C)(C)OC(=O)*; CH2F = FC*

What follows are compounds tested against Tyrosine-protein kinase ABL1 (Homo sapiens) (UniProt P00519). Details: Compound concentration 20.0 uM.
Tyrosine-protein kinase ABL1 (Homo sapiens), sequence (P00519 whole entry): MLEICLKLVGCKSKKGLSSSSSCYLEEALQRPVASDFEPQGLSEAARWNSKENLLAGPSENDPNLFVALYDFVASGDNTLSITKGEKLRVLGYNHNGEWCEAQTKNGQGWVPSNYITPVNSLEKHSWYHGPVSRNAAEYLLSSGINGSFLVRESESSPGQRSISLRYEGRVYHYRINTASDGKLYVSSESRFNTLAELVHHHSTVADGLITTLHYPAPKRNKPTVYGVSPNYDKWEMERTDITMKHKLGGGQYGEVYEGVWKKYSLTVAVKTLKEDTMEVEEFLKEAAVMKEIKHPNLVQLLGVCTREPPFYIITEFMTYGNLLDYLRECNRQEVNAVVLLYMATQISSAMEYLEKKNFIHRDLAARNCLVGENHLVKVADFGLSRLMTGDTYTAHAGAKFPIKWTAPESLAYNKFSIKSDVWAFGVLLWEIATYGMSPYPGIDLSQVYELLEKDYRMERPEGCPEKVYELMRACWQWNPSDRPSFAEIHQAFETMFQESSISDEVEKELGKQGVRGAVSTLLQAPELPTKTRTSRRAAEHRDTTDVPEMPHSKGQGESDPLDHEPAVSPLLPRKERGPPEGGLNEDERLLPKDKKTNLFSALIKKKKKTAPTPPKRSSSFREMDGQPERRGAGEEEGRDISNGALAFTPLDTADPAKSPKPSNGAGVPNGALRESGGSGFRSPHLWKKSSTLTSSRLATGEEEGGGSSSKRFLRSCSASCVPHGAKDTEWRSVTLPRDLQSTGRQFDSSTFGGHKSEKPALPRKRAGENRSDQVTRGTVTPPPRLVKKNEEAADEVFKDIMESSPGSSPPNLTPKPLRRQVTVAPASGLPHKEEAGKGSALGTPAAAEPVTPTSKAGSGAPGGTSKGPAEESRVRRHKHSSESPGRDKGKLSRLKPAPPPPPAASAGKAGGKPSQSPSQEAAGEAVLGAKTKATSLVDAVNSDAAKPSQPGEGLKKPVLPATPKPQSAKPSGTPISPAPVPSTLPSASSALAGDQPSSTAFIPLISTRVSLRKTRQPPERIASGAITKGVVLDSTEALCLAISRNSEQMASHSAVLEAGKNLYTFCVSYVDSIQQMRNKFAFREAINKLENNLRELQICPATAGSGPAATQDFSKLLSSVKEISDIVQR
`CCn1c(=S)[nH]c2cc3c(NCc4ccccc4N4CCC(CO)CC4)ncnc3cc21` showed a ΔTm of 0.75 °C.
`COc1cc2c(cc1OC)[C@H]1C[C@@H](O)[C@H](CC(C)C)CN1CC2` gave a ΔTm of 0.04 °C.
For `C=CCn1c(N[C@@H]2C[C@H](c3ccc(OCc4ccccc4)cc3)CN(C)C2)nc2cc[nH]c2c1=O`, the ΔTm was 0.69 °C.
`CC(C)[C@H](NC(=O)[C@H](CCC(=O)O)NC(=O)[C@H](C)NC(=O)OC(C)(C)C)C(=O)N[C@H](C=O)CC(=O)O` (Boc-AEVD-aldehyde) showed a ΔTm of 0.28 °C.
Work on `Cc1cnc(-c2ccccc2C(C)C)nc1NCc1ccc(-n2ccnn2)cc1` yielded a ΔTm of 0.32 °C.
For `O=C(c1ccc2c(ccn2-c2ccc(F)cc2)c1)N1CC(N2CCN(C(=O)c3nccs3)CC2)C1`, the ΔTm was 0.62 °C.
For `Cc1c(Nc2ccc(S(=O)(=O)N3CCN(C)CC3)cc2F)nc2ccc(-c3cnn(C4CC4)c3)cn2c1=O`, the ΔTm was 0.73 °C.
`CC(=O)Nc1ccc(C(=O)Nc2ccc(F)cc2N)cc1` gave a ΔTm of 2.43 °C.
Compound `CCCCCCCCCCCCCCCCNNC(=O)c1cccs1` has a ΔTm of 0.05 °C.
Work on `CCNC(=O)NCCSC[C@H]1O[C@@H](n2cnc3c(N)ncnc32)[C@H](O)[C@@H]1O` yielded a ΔTm of 0.85 °C.
With `CNc1cc(-c2cccc(Cl)c2Cl)nc(N)n1` the ΔTm was 0.38 °C.
With `CCNC(=O)/C=C/c1cccc(Br)c1` the ΔTm was 0.39 °C.
`O=C(c1cc(Cc2n[nH]c(=O)c3ccccc23)ccc1F)N1CCN(C(=O)C2CC2)CC1` showed a ΔTm of 0.22 °C.
`CCCOC(=O)N1CCN(C(=O)c2ccc3c(Cl)cc(-c4ccc(C5(N)CC5)cc4)nc3c2)C[C@H]1C` showed a ΔTm of 0.57 °C.
`CC(C)C[C@@H](C=O)NC(=O)[C@@H](NS(=O)(=O)c1ccc(F)cc1)C(C)C` gave a ΔTm of -0.01 °C.
Compound `CC(C)NCC(O)COC(Cn1c2ccccc2c2ccccc21)Cn1c2ccccc2c2ccccc21` (stereo not drawn) has a ΔTm of 0.25 °C.
With `COc1ccc(-c2c(-c3ccc(C#N)c(F)c3)nc(N3CCC(N)CC3)n(C)c2=O)cc1F` the ΔTm was 0.65 °C.
`Cc1noc2c1-c1ccccc1C(c1ccc(Cl)cc1)=N[C@H]2CC(N)=O` was tested, and the ΔTm was 0.53 °C.
For `O=C(NO)c1cccc(C(=O)NCCc2ccccc2)c1`, the ΔTm was 0.54 °C.
`N#Cc1c(N)[nH]c2cc(/C=C/c3cccc(F)c3)ccc12` was tested, and the ΔTm was 1.1 °C.
With `O=C(O)CCNc1cc(N2CCc3ccccc3CC2)nc(-c2ccccn2)n1` the ΔTm was 0.06 °C.
With `CN1CCN(c2cc(C(=O)Nc3ncc(SCc4cccc(C(F)(F)F)c4)s3)ccn2)CC1` the ΔTm was 3.36 °C.
With `CC1=NN(c2ccc(C(=O)O)cc2)C(=O)/C1=C/c1ccc(-c2cc(C)c(C)cc2[N+](=O)[O-])o1` the ΔTm was 3.73 °C.
`CC(C)(C)NS(=O)(=O)c1cccc2c(NC(=O)[C@H](Cc3ccccc3)NC(=O)C3CCCCC3)cccc12` was tested, and the ΔTm was 0.13 °C.
Compound `CC(=O)N1CCC(c2ccc(C(=O)NC(=N)N)cc2C(F)(F)F)CC1` has a ΔTm of 0.12 °C.
For `O=C(NO)c1cnc(NC2(c3ccccc3)CC2)nc1`, the ΔTm was -0.47 °C.
For `CC(C)c1cnc(CSc2cnc(NC(=O)C3CCNCC3)s2)o1`, the ΔTm was 0.26 °C.
Compound `O=C(O)CCNC(=S)NCCCC[C@H](NS(=O)(=O)c1cccc(F)c1)C(=O)N[C@@H](Cc1c[nH]c2ccccc12)C(=O)NC1CCC1` has a ΔTm of 0.2 °C.
In the case of `CNCC[C@@H](Oc1ccccc1C)c1ccccc1`, the ΔTm is reported as 0.14 °C.
`CCN(C(=O)c1cc(F)ccc1Oc1cncnc1N1CC2(CCN(C[C@H]3CC[C@H](NS(=O)(=O)CC)CC3)CC2)C1)C(C)C` gave a ΔTm of 0.7 °C.
In the case of `Cc1ccc2c(c1)nc(/C=C/c1cccc3cccnc13)n2-c1cccc(OCCCN2CCN(C)CC2)c1`, the ΔTm is reported as 0.62 °C.
`CN1Cc2c(Cl)cc(Cl)cc2[C@H](c2cccc(S(=O)(=O)NCCOCCOCCNC(=O)NCCCCNC(=O)NCCOCCOCCNS(=O)(=O)c3cccc([C@@H]4CN(C)Cc5c(Cl)cc(Cl)cc54)c3)c2)C1` was tested, and the ΔTm was -0.4 °C.
`C[C@H](NC(=O)[C@H](Cc1ccccc1)NC(=O)OCc1ccccc1)C(=O)CF` gave a ΔTm of 0.31 °C.
`Cc1cc(C)nc(SCC(=O)Nc2ncc(Cc3cccc(OCc4cn(Cc5ccccc5)nn4)c3)s2)n1` showed a ΔTm of -4.58 °C.
Work on `COC(=O)CC(NC(=O)C(C)NC(=O)C(NC(=O)C(CC(=O)OC)NC(=O)C(NC(=O)OCc1ccccc1)C(C)C)C(C)C)C(=O)CF` (stereo not drawn) (Cbz-VD(OMe)VAD(OMe)-CH2F; configuration not given here) yielded a ΔTm of 0.15 °C.
`CC1C(C#N)=C(N)OC2=C1C(=O)CC(c1cccc3ccccc13)C2` (stereo not drawn) was tested, and the ΔTm was 0.3 °C.
`Cc1ccc(C(=O)Nc2ccc(S(=O)(=O)O)c3cc(S(=O)(=O)O)cc(S(=O)(=O)O)c23)cc1NC(=O)c1cccc(NC(=O)Nc2cccc(C(=O)Nc3cc(C(=O)Nc4ccc(S(=O)(=O)O)c5cc(S(=O)(=O)O)cc(S(=O)(=O)O)c45)ccc3C)c2)c1` showed a ΔTm of 0.88 °C.
Work on `CN1C[C@@H]2[C@H](C1)[C@H]2CN(Cc1ccc(F)c(Cl)c1)C(=O)c1cn(C)cn1` yielded a ΔTm of 0.53 °C.
